Laboratory results published in the supplement of paper PMC7156485.
Values joined by “and” are separate entries in the source; they are usually repeats but may differ in a detail not shown here. Identical values can stand only once. ± gives the standard deviation of the averaged measurements.

Key:
Conditions in all cases: concentration: 10 µM; 24 h
[1] = system: HCC1569; assay: cell number relative to DMSO (% of DMSO); higher = more cells (less growth inhibition / toxicity)
Procedure, shortened: (§1)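 In 384-well plates holding 800 HCC1569 or TDF cells per well in RPMI with 10% FBS, compounds were tested at 10 µM for 24 h at 37 °C in triplicate. Fixation used 3.7% formaldehyde. Staining used a rabbit anti-H1.0 antibody with an AlexaFluor 647 secondary, plus DAPI. Each value, H1.0 nuclear intensity or cell number, is a median of replicates shown as percent of the plate control, and HCC1569 values were smoothed for positional effects.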

[2] = system: TDF; assay: as above
Procedure, shortened: as §1

[3] = system: TDF; assay: H1.0 immunofluorescence intensity relative to DMSO (% of DMSO); higher = stronger H1.0 induction, active = 120 or more
Procedure, shortened: as §1

[4] = system: HCC1569; assay: H1.0 immunofluorescence intensity relative to DMSO (% of DMSO); higher = stronger H1.0 induction, active = 140 or more
Procedure, shortened: as §1
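Throughout, for H1.0 immunofluorescence intensity relative to DMSO: TDF is a line of transformed human dermal fibroblasts of mesenchymal origin.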
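Throughout, for cell number relative to DMSO: TDF denotes transformed human dermal fibroblasts of mesenchymal origin.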

COC(=O)Nc1nc2ccc(C(=O)c3ccc(F)cc3)cc2[nH]1 [Flubendazole]
cell number [1]: 65.9 | cell number [2]: 9.66 | H1.0 immunofluorescence intensity [3]: 151 (active) | H1.0 immunofluorescence intensity [4]: 168 (active)

CCSC(N)=Nc1ccc(C(F)(F)F)cc1.Cl [TFPI hydrochloride]
cell number [1]: 79.3 | cell number [2]: 90.8 | H1.0 immunofluorescence intensity [3]: 99.6 (inactive) | H1.0 immunofluorescence intensity [4]: 132 (inactive)

CC1COC2=C1C(=O)C(=O)c1c2ccc2c1CCCC2(C)C (configuration not stated) [Cryptotanshinone]
cell number [1]: 96.6 | cell number [2]: 64.9 | H1.0 immunofluorescence intensity [3]: 106 (inactive) | H1.0 immunofluorescence intensity [4]: 100 (inactive)

COc1ccc(Cl)cc1C(=O)NCCc1ccc(S(=O)(=O)NC(=O)NC2CCCCC2)cc1 [Glyburide]
cell number [1]: 107 | cell number [2]: 102 | H1.0 immunofluorescence intensity [3]: 90.2 (inactive) | H1.0 immunofluorescence intensity [4]: 109 (inactive)

COC1C=CC=C(C)C(=O)NC2=CC(=O)C=C(C2=O)C(OC)C(C)CC(OC)C(OC)C(C)C=C(C)C1OC(N)=O (configuration not stated) [Herbimycin A, Streptomyces sp.]
cell number [1]: 62.4 | cell number [2]: 54.7 | H1.0 immunofluorescence intensity [3]: 88.3 (inactive) | H1.0 immunofluorescence intensity [4]: 180 (active)

COc1cc2ncc(-c3ccccc3)nc2cc1OC [Tyrphostin AG 1296]
cell number [1]: 98.1 | cell number [2]: 106 | H1.0 immunofluorescence intensity [3]: 97.3 (inactive) | H1.0 immunofluorescence intensity [4]: 111 (inactive)

COc1cc2c(cc1-c1c(C)noc1C)ncc1[nH]c(=O)n([C@H](C)c3ccccn3)c12
cell number [1]: 75 | cell number [2]: 66.3 | H1.0 immunofluorescence intensity [3]: 138 (active) | H1.0 immunofluorescence intensity [4]: 218 (active)

CN1CCCC1c1cccnc1.O=C(O)C(O)C(O)C(=O)O.O=C(O)C(O)C(O)C(=O)O (single isomer, unassigned; (-)) [(-)-Nicotine hydrogen tartrate salt]
cell number [1]: 102 | cell number [2]: 103 | H1.0 immunofluorescence intensity [3]: 90 (inactive) | H1.0 immunofluorescence intensity [4]: 99.2 (inactive)

CCCCCCCCCCCCCCCCOP(=O)([O-])OCC[N+](C)(C)C [Miltefosine]
cell number [1]: 97.1 | cell number [2]: 109 | H1.0 immunofluorescence intensity [3]: 92.7 (inactive) | H1.0 immunofluorescence intensity [4]: 113 (inactive)

CC(N)C1CCC(C(=O)Nc2ccncc2)CC1.Cl.Cl.O (configuration not stated)
cell number [1]: 109 | cell number [2]: 104 | H1.0 immunofluorescence intensity [3]: 97.1 (inactive) | H1.0 immunofluorescence intensity [4]: 102 (inactive)

CON(C)C(=O)[C@H](O)[C@H](Cc1ccccc1)NC(=O)c1cc2cc(Cl)ccc2[nH]1
cell number [1]: 103 | cell number [2]: 110 | H1.0 immunofluorescence intensity [3]: 88.1 (inactive) | H1.0 immunofluorescence intensity [4]: 103 (inactive)

O=C1NCN(c2ccccc2)C12CCN(CCCC(c1ccc(F)cc1)c1ccc(F)cc1)CC2 [Fluspirilene]
cell number [1]: 82.7 ± 16 | cell number [2]: 87.1 ± 7.5 | H1.0 immunofluorescence intensity [3]: 106 (inactive) | H1.0 immunofluorescence intensity [4]: 126 (inactive)

COc1ccc(N2C(=O)CSC2c2cccc(Br)c2)c(OC)c1 (configuration not stated)
cell number [1]: 59.5 | cell number [2]: 10.8 | H1.0 immunofluorescence intensity [3]: 156 (active) | H1.0 immunofluorescence intensity [4]: 146 (active)

O=C1CCc2ccc(OCCCCN3CCN(c4cccc(Cl)c4Cl)CC3)cc2N1 [Aripiprazole]
cell number [1]: 95.5 | cell number [2]: 97 | H1.0 immunofluorescence intensity [3]: 96.2 (inactive) | H1.0 immunofluorescence intensity [4]: 126 (inactive)

CC1Cc2ccccc2N1NC(=O)c1ccc(Cl)c(S(N)(=O)=O)c1 (configuration not stated) [Indapamide]
cell number [1]: 106 | cell number [2]: 101 | H1.0 immunofluorescence intensity [3]: 88.5 (inactive) | H1.0 immunofluorescence intensity [4]: 112 (inactive)

O=c1oc2c(O)c(O)cc3c(=O)oc4c(O)c(O)cc1c4c23 [Ellagic acid]
cell number [1]: 102 | cell number [2]: 106 | H1.0 immunofluorescence intensity [3]: 102 (inactive) | H1.0 immunofluorescence intensity [4]: 90.6 (inactive)

CC1(C)CCCC(C)(C2CCC3(C)C2C(O)CC2C4(C)CCC(O)C(C)(C)C4CCC23C)O1 (configuration not stated) [Panaxadiol]
cell number [1]: 105 | cell number [2]: 103 | H1.0 immunofluorescence intensity [3]: 91.8 (inactive) | H1.0 immunofluorescence intensity [4]: 93.6 (inactive)

CCC(C)n1ncn(-c2ccc(N3CCN(c4ccc(OCC5COC(Cn6cncn6)(c6ccc(Cl)cc6Cl)O5)cc4)CC3)cc2)c1=O (configuration not stated) [Itraconazole]
cell number [1]: 79.5 | cell number [2]: 93 | H1.0 immunofluorescence intensity [3]: 108 (inactive) | H1.0 immunofluorescence intensity [4]: 149 (active)

CSc1nc2ccc3nc(NC(=O)C(c4ccccc4)c4ccccc4)sc3c2s1
cell number [1]: 103 | cell number [2]: 121 | H1.0 immunofluorescence intensity [3]: 99.4 (inactive) | H1.0 immunofluorescence intensity [4]: 94 (inactive)

Cc1ccc(NC(=O)c2ccc(CN3CCN(C)CC3)cc2)cc1Nc1nccc(-c2cccnc2)n1 [Imatinib]
cell number [1]: 101 | cell number [2]: 101 | H1.0 immunofluorescence intensity [3]: 107 (inactive) | H1.0 immunofluorescence intensity [4]: 103 (inactive)

CCOC(=O)C12CC1C(=NO)c1ccccc1O2 (configuration not stated)
cell number [1]: 100 | cell number [2]: 105 | H1.0 immunofluorescence intensity [3]: 93.9 (inactive) | H1.0 immunofluorescence intensity [4]: 97.2 (inactive)

NC(Cc1ccc(O)c(O)c1)C(=O)O (configuration not stated) [Levodopa]
cell number [1]: 96.9 | cell number [2]: 102 | H1.0 immunofluorescence intensity [3]: 93.3 (inactive) | H1.0 immunofluorescence intensity [4]: 96.9 (inactive)

O=C1C=CC(=C2NC(c3ccncc3)=C(c3ccc(F)cc3)N2)C=C1
cell number [1]: 79.5 and 79.7 | cell number [2]: 95.1 and 96.9 | H1.0 immunofluorescence intensity [3]: 97.7 (inactive) and 97.1 (inactive) | H1.0 immunofluorescence intensity [4]: 125 (inactive) and 124 (inactive)
